Experiments:
Assay in all cases: PBM binding z-score (relative to random genomic background probes); higher = stronger binding; sequences stand for … in GC…GCGATTGACAGCGTAGAATGAAGG
[1] = tested on: PPARg:RXRa DBDmut IVT, anti-RXR (DBD mutation: RXRa K156A/R161A, NR concentration 270 nM, RXRa partner concentration 90 nM)
In short: (§1)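 For binding z-scores, the reference was random background probes on custom Agilent 4×180K protein-binding microarrays. These arrays were incubated 1 h with ligand-free nuclear receptor dimers in PBS pH 7.4, 2% milk, 0.02% Triton X-100, 1 mM DTT, 0.2 mg/mL BSA and 0.4 mg/ml salmon testes DNA. Fluorescence was scanned after antibody detection of each partner (one per run) and regression-normalized.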

[2] = tested on: PPARg:RXRa IVT, anti-PPARg (NR concentration 270 nM, RXRa partner concentration 90 nM)
In short: as §1

[3] = tested on: PPARg DBDmut:RXRa IVT, anti-PPARg (DBD mutation: PPARg1 K132A/R137A, NR concentration 270 nM, RXRa partner concentration 90 nM)
In short: as §1

[4] = tested on: PPARg DBDmut IVT, anti-PPARg (DBD mutation: PPARg1 K132A/R137A, NR concentration 270 nM)
In short: as §1

[5] = tested on: PPARg homodimer (NR concentration 180 nM)
In short: as §1

[6] = tested on: PXR:RXRa (NR concentration 270 nM, RXRa partner concentration 90 nM)
In short: as §1

[7] = tested on: PXR homodimer (NR concentration 270 nM)
In short: as §1

[8] = tested on: RARa:RXR (NR concentration 270 nM, RXRa partner concentration 90 nM)
In short: as §1

[9] = tested on: RARa homodimer (NR concentration 270 nM)
In short: as §1

[10] = tested on: RARb:RXRa (NR concentration 270 nM, RXRa partner concentration 90 nM)
In short: as §1

Sequence	PBM binding z-score [1]	PBM binding z-score [2]	PBM binding z-score [3]	PBM binding z-score [4]	PBM binding z-score [5]	PBM binding z-score [6]	PBM binding z-score [7]	PBM binding z-score [8]	PBM binding z-score [9]	PBM binding z-score [10]
GCGACTGGGGCAAAGAAGGTTACCATAAGGTTGG	4.68	3.4	-0.0271	-0.382	0.618	1.11	-0.136	1.22	-0.528	1.59
CATAAAGGGTCAGCTAGGCCAGAGTAGGGACGGC	1.58	2.9	0.703	0.0542	2.26	2.18	-0.269	3.32	0.796	4.9
GGAACGAGGGCAAAGTTAATAGCATCTGTCGACG	4	4.19	0.116	-0.54	0.877	1.19	0.225	1.24	0.00739	2.55
TCTTGTAGATCAACAGGAGGTGAAGAAAGATCGA	1.56	1.14	-0.0745	1.41	-0.39	0.179	-0.438	0.154	-0.0996	0.194
CAAACTAGGTCACGAAAGGTCACAGTCGAATGAC	8.61	9.14	2.02	1.37	4.6	6.61	1.31	7.03	2.46	5.7
ACTAGCAGGCCAAGTTTGGGACACTCAAACAAAG	0.573	0.235	-0.681	-1.33	-0.893	-0.655	-0.694	-0.143	-0.864	0.366
TCTCGGAGGACACGAAGGTGAGAGCTTTCCAGAG	1.32	0.688	-0.824	-1.52	-0.651	-0.315	-0.615	-0.0834	-0.906	1.69
ACTATTATTTGAGACGAGGGCAACCGATAGGTTG	0.883	0.779	1.61	1.74	1.86	0.944	1.91	1.04	3.89	1.35
CCTTACGGGTCACTGAGAGGTTATAGCATTTGGA	3.25	3.46	0.696	-0.194	3.62	5.18	0.124	5.88	1.03	4.1
TAGCCTAGGTCATGCGGGCGAGTATAGTGTCGGC	1.54	2.78	-0.28	-1	0.366	0.704	-0.37	1.97	-0.358	3.54
CCCGCTAGGTCAATGGTCAGCTAAAGCAGCTCGC	4.1	3.83	-0.504	-0.484	1.55	1.09	-0.582	1.91	-0.541	3.78
ACTAGCAGGCCAAGCGTCACTCAAGATTAGTCCG	1.13	0.488	0.0158	-0.899	-0.388	-0.885	-0.421	-0.946	-1.3	0.43
CCAGACAAGTGAAAGGTAACTCAGTCTGGTACGC	-0.0186	0.0117	-0.187	-0.255	0.888	0.0621	-0.0763	0.166	0.124	0.247
GCGTCTGGGGCATCAGCAGGTTACCATAACTTAA	2.39	1.72	-0.946	-0.371	0.169	-0.00705	-0.377	0.336	-0.422	0.978
CCGCCTGGGGCAAAGGTTACCATACTCAGTACGA	0.0766	3.23	-0.483	-0.8	2.34	2.62	-0.268	4.07	0.0335	2.47
ATCTCTAGGTAAGACTCAGTTCGGTGAAGAACGC	2.26	1.24	0.576	0.0505	0.778	0.179	0.754	0.0942	0.985	0.104
AGTCAAAGTTCATCTAGGTAACGGAAGATATGCT	0.826	4.12	1.91	0.45	3.26	5.42	7.16	3.87	2.15	4.94
TCTTGTAGATCAACAGGAGGTTAAGATAGATCGA	1.53	1.03	0.933	1.02	0.31	0.729	-0.114	1.05	0.362	0.506
CCGACTTGGGCAAGGTTACCATAACGCACAGCCA	0.0909	0.144	-0.175	-0.816	0.358	0.327	0.162	0.774	0.309	0.889
CCTAGTGGGCCACGAAAGGTCATTGATTCAGTGA	5.45	5.59	0.164	-0.293	2.95	5.35	1.17	5.06	0.966	3.93
CGAACTAGGTCATCCAGGCCAGTGAATACATTGA	7.88	8.53	3.15	2.65	2.08	1.61	0.572	2.4	0.167	3.91
GCTCGGAGAACAAGGTCAGAGCTTTGTCCGTAGA	0.447	0.471	-0.968	-1.78	0.759	1.73	-0.538	1.79	-0.831	2.86
CGATCTAGGTCAGAACAGGACAGTGAAGGATGAT	6.87	6.77	1.59	1.33	0.826	0.571	-0.0995	1.13	0.466	2.66
ATCGAAAGGTCGAGGTGAGAATAGAGAAAGGGAA	0.541	2.39	1.22	0.93	0.599	2.36	0.337	3.52	0.51	4.16
GATACAGGGTCAGCGAGAGGCCAGAGTATGGAAA	1.16	2.78	-0.0146	-0.645	2.81	3.7	0.293	4.49	0.19	4.26

Source: the supplement of paper PMC6555819
